Experimental data published in ChEMBL document CHEMBL3988442, “University of Dundee, Small-Polar-MMV Screening Library” (2021).
For some of these results: Measured potencies and affinities stand elsewhere.

Legend:
Design in all cases: scale not given: direction of the effect not stated beside the values
[1] = molecular target: Protein translocase subunit SecA (Escherichia coli (strain K12)) (UniProt P10408); assay: Assay to Identify E. coli SecA ATPase Inhibitors; assay type: functional; details: 30 µM
Chain of Protein translocase subunit SecA (Escherichia coli (strain K12)) (P10408 whole entry): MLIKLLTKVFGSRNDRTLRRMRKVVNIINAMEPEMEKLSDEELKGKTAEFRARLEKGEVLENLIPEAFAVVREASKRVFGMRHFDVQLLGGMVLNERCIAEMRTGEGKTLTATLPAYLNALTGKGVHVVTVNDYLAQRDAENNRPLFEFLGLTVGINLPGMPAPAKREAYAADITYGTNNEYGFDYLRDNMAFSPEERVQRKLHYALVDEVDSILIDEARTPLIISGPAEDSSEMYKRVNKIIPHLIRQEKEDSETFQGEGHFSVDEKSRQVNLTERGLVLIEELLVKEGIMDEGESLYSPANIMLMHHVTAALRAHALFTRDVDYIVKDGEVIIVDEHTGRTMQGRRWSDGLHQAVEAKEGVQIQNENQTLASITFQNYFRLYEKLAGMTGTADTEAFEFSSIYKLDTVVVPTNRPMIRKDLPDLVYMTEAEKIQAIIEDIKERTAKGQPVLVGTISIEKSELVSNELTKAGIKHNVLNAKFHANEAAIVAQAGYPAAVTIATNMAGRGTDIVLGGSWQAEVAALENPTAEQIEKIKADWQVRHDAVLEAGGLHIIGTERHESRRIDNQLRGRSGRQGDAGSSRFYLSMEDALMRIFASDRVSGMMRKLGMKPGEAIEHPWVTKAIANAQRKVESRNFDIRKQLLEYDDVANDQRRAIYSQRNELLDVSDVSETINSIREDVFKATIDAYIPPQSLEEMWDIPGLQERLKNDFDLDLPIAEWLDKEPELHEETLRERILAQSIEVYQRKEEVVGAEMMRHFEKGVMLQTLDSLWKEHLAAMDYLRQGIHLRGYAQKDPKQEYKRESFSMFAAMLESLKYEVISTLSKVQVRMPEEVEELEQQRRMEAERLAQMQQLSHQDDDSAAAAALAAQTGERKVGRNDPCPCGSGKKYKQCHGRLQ

[2] = molecular target: T1, Ubiquitin-activating enzyme e1, putative (Leishmania donovani (strain BPK282A1)) (UniProt E9BSI1); assay: Leishmania donovani Ubiquitin Activating Enzyme (LdE1); assay type: functional; details: 30 µM
T1 sequence (whole entry): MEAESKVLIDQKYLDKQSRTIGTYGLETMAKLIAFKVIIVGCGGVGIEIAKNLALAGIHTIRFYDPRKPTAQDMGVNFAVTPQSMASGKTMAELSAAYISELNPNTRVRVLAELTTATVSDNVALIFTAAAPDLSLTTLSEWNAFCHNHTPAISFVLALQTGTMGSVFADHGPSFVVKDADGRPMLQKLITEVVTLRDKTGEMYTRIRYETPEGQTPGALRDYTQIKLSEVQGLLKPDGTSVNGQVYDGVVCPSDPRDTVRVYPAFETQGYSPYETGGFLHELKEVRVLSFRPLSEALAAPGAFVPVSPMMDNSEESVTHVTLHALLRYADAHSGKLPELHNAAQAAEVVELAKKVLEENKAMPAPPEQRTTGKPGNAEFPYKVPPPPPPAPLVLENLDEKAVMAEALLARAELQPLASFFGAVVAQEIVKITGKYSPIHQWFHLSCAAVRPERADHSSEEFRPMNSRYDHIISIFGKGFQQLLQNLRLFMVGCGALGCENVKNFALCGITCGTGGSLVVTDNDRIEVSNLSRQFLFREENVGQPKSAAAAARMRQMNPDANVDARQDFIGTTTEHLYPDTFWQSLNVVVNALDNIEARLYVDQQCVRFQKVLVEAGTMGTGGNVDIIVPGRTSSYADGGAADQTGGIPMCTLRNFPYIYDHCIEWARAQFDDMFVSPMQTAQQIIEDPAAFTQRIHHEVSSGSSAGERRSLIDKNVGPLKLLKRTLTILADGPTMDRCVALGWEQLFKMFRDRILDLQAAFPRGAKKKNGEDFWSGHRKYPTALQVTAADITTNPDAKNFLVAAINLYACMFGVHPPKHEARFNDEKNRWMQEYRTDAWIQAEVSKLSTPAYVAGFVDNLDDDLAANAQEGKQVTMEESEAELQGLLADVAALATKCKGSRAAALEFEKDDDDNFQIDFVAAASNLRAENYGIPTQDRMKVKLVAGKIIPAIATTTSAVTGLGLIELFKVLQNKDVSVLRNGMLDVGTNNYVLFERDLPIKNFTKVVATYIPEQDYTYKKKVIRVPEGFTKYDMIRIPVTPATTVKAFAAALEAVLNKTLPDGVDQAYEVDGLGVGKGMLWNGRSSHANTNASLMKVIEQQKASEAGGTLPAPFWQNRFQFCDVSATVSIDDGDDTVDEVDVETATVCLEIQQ

[3] = molecular target: AMP-activated protein kinase, AMPK (Homo sapiens) (UniProt P54646+O43741+P54619+Q9UGJ0+Q9Y478+Q13131+Q9UGI9); assay: AMP-dependent Kinase enzyme assay. An in vitro enzyme assay that detects ADP turnover that is directly proportional to AMPK activity. This uses naive AMPK that is activated during the assay with MK-8722; assay type: functional; details: 30 µM
[4] = molecular target: Sialic acid-binding Ig-like lectin 9 (Homo sapiens) (UniProt Q9Y336); assay: Hs-Siglec9 ALPHAscreen SOP 20170721; details: 10 µM
Chain of Sialic acid-binding Ig-like lectin 9 (Homo sapiens) (Q9Y336 whole entry): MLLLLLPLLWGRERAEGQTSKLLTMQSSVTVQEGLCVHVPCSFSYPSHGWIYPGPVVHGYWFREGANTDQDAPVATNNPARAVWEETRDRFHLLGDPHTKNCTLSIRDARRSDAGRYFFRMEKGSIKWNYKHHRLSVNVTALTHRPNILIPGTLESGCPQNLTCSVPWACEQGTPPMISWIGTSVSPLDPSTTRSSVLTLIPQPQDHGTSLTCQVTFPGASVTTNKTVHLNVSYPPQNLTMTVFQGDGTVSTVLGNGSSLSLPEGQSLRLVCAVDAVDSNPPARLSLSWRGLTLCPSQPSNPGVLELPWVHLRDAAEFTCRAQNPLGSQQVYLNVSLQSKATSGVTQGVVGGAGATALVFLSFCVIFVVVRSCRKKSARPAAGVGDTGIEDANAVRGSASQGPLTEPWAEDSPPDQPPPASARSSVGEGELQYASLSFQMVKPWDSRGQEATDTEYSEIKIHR

Trypanosoma cruzi = assay: Trypanosoma cruzi phosphomannomutase and mannose-1-phosphate guanylyltransferase assay; assay type: functional; details: 10 µM
[5] = molecular target: T2, Arginase-2, mitochondrial (Homo sapiens) (UniProt P78540); assay: in vitro enzyme assay to detect the production of urea directly proportional to the activity of Arginase II; assay type: functional; details: 33.3 µM; further: in the data most compounds retested in dose-response had high values
T2 sequence (whole entry): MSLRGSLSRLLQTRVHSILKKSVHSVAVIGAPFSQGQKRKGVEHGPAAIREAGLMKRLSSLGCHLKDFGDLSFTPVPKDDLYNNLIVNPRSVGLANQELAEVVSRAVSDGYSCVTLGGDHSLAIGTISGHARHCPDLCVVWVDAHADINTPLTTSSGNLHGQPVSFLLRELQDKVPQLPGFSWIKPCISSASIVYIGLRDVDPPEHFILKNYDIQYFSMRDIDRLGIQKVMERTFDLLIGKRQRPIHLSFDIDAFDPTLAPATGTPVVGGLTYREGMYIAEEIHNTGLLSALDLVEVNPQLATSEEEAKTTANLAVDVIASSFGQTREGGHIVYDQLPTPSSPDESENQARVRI

[6] = molecular target: T3, Proteasome subunit beta (Trypanosoma cruzi) (UniProt O96673); assay: Trypanosoma cruzi proteasome chymotrypsin-like activity (TcProtChymo) assay.; further: in the data most compounds retested in dose-response had high values; assay type: functional; details: 9.37 µM
T3 sequence (whole entry): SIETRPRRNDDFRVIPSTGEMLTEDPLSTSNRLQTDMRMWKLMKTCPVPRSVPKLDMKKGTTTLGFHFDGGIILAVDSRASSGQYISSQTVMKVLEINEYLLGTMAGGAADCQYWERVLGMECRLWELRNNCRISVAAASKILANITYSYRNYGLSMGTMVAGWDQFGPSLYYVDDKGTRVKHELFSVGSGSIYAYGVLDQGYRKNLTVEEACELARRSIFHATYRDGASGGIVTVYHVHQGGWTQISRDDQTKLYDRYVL

Homo sapiens = species on record: Homo sapiens; assay: To identify inhibition of the IFN signalling (Jak-Stat) pathway via expression of an eGFP reporter gene under the control of an IFN-stimulated response element (ISRE) containing MxA promoter.; assay type: functional; details: 30 µM
[7] = molecular target: T4, Tyrosyl-tRNA synthetase, putative (Trypanosoma cruzi (strain CL Brener)) (UniProt Q4DSP6); assay: Trypanosoma cruzi tyrosyl tRNA synthetase (TcYRS) _High Tyrosine SOP; assay type: functional; details: 30 µM; further: in the data most compounds retested in dose-response had high values
T4 sequence (whole entry): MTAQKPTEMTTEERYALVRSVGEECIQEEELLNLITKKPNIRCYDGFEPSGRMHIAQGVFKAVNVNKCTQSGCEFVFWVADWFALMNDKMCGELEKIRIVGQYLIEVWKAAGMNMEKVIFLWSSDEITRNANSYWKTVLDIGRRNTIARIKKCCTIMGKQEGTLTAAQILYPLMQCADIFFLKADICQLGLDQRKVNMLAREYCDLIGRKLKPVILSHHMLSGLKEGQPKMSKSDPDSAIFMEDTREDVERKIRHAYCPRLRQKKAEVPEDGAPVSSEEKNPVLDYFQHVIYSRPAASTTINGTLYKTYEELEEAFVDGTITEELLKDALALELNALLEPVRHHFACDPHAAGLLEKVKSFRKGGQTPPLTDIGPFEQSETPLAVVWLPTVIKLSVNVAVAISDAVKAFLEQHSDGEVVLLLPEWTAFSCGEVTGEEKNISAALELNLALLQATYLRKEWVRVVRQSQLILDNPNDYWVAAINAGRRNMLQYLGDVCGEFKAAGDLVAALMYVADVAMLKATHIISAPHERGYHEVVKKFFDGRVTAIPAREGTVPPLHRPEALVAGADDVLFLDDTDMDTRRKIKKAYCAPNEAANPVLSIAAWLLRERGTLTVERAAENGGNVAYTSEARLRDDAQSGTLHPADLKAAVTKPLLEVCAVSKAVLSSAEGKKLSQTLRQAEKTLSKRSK

[8] = molecular target: T4, Tyrosyl-tRNA synthetase, putative (Trypanosoma cruzi (strain CL Brener)); assay: Trypanosoma cruzi tyrosyl tRNA synthetase (TcYRS) SOP; assay type: functional; details: 30 µM
[9] = molecular target: Chromo domain-containing protein 1 (Saccharomyces cerevisiae (strain ATCC 204508 / S288c) (Baker's yeast)) (UniProt P32657); assay: ScCHD-1 Enzyme Inhibition Assay; assay type: functional; details: 30 µM; further: in the data most compounds retested in dose-response had high values
Chain of Chromo domain-containing protein 1 (Saccharomyces cerevisiae (strain ATCC 204508 / S288c) (Baker's yeast)) (P32657 whole entry, the tested form may be a part): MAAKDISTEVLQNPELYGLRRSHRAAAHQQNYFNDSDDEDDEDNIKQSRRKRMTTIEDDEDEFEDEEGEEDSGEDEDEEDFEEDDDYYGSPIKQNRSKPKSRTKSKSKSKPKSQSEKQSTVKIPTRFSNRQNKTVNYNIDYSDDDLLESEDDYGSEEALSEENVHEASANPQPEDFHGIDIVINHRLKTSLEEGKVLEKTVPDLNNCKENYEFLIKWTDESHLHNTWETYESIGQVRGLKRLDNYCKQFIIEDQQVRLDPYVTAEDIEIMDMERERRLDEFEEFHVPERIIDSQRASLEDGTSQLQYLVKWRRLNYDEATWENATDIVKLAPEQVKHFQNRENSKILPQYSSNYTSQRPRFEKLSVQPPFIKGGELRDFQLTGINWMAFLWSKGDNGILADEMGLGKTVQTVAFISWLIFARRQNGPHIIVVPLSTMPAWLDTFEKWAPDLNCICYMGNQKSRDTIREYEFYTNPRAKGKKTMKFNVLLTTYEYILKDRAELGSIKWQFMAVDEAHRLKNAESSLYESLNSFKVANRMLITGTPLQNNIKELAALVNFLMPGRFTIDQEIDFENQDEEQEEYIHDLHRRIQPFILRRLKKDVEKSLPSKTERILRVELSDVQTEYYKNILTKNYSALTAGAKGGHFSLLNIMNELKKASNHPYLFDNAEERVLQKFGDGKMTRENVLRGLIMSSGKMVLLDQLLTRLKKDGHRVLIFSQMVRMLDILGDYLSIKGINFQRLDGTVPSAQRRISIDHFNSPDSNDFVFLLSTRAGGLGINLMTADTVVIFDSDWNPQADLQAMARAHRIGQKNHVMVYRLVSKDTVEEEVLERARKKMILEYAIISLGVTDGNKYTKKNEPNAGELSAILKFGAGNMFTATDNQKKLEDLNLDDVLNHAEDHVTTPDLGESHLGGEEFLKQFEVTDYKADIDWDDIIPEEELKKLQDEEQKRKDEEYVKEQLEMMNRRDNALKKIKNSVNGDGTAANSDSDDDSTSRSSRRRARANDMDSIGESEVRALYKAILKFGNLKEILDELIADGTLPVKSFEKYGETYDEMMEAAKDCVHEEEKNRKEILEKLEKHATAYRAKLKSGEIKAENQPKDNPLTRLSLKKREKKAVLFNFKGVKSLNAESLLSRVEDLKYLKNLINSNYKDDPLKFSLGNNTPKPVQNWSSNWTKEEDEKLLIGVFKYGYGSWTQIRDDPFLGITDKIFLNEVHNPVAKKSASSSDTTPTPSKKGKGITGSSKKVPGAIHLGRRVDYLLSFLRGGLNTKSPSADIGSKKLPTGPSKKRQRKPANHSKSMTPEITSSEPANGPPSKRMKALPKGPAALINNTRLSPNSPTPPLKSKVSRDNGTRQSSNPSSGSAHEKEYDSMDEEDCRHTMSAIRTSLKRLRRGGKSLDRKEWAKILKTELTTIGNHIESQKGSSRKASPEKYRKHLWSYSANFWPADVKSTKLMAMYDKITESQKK

Structure (SMILES) | Percent Effect [1] [%] | Percent Effect [2] [%] | Percent Effect [3] [%] | Percent Effect [4] [%] | Percent Effect (Trypanosoma cruzi) [%] | Percent Effect [5] [%] | Percent Effect [6] [%] | Percent Effect (Homo sapiens) [%] | Percent Effect [7] [%] | Percent Effect [8] [%] | Percent Effect [9] [%]
c1ccc(OCCCNCCn2cccn2)cc1 | -4.38 | 1.27 | -0.45 | 4.63 | 4 | -2.8 | 3.94 | -1.21 | 5.21 | 10.1 | -18.9
O=C(CO)N1CCC(c2cncc(-c3cccc(Cl)c3)n2)CC1 | -2.26 | -2.67 | 27.8 | -7.86 | 8.27 | 138 | 15.9 | 6.85 | 11.7 | 16.7 | -5.15
O=C(c1csc(Br)c1)N1CCCC(n2ccnc2)C1 (stereo not given) | -3.43 | 11.4 | -1.54 | -8.98 | 2.56 | -5.38 | 2.74 | -8.54 | 2.08 | 12.7 | 54.1
Cn1cccc1C(=O)N1CCN(CC2CC2)c2ncccc2C1 | -6.82 | 10.7 | -5.74 | 2.72 | 2.7 | -56.8 | 7.18 | 3.32 | 1.04 | 10 | -4.08
Cc1cnn(C2CCCN(C(=O)CCc3nccs3)C2)c1 (stereo not given) | -2.71 | 16.2 | -1.11 | 0.709 | -8.4 | 1.2 | 17.3 | 16.1 | 2.46 | 3.7 | -3.34
CCCNC(=O)c1cc2c([nH]c1=O)CC(c1cccs1)CC2=O (stereo not given) | 0.191 | 14.7 | 13.3 | 3.54 | 3.34 | -0.88 | 7.58 | 21 | -4.23 | 12.8 | -7.37
Cc1nc(CN2CCN(CC(=O)Nc3c(C)cccc3C)CC2)no1 | -3.96 | 10.4 | -0.791 | -7.52 | 5.58 | 1.9 | 15 | -5.46 | 7.62 | 18.8 | -17.5
CC(OCC1CC1)C(=O)N1CCCN(Cc2cnn(C)c2)CC1 (stereo not given) | 1.55 | 31.6 | -0.358 | -2.42 | -1.95 | -9.25 | 21.6 | 6.99 | 5.21 | 17.7 | -21.4
CN1CC(=O)N(c2cnn(C)c2)CC12CCN(Cc1ccccc1)C2 (stereo not given) | -4.4 | 5.48 | -2.44 | 7.88 | 10.3 | -4.39 | 4.02 | -7.57 | 5.21 | 8.64 | -4.55
CCN1CCn2c(C)cnc2C12CCN(C(=O)c1ccc(Cl)cc1)CC2 | -4.5 | 10.7 | 9.36 | -7.09 | -6.95 | -59 | 11.1 | 4.01 | 2.08 | 10 | -6.26
O=c1c2sccc2nc2n1CCN(Cc1cccs1)CC2 | -2.34 | 12.2 | 10.7 | 1.3 | -0.395 | -1.16 | 10.9 | 12.6 | 0 | 11.7 | -12
CC(C)N1CCC(NCc2cccnc2N(C)Cc2ccccc2)CC1 | -6.5 | 5.33 | -5.44 | 0.0952 | 0.0974 | 1.04 | 4.01 | -2.28 | 1.64 | 6.17 | -5.77
COCCn1nc(C(=O)N(C)Cc2cnn(C)c2)ccc1=O | -6.3 | 15.8 | -7.26 | -8.02 | 4.38 | -8.28 | 14.7 | 9.08 | 5.32 | -2.6 | -9.82
Cc1cnc(N2C[C@H]3C[C@H](C(=O)N(C)C)[C@@H](C2)O3)nc1 | -4.03 | -5.33 | 5.45 | -2.75 | 6.76 | -46.1 | 1.54 | -13.3 | -1.04 | 0 | -3.12
CC(C)(C)c1nc(CN2CCCC2CCc2ccccc2)no1 (stereo not given) | -4.12 | -2.6 | 4.97 | -2.77 | -6.18 | -0.712 | -5.91 | 27.2 | 0.971 | -14.6 | 1.21
CCOc1ccc(-n2nnc(C(=O)O)c2-c2ccncc2)cc1 | -0.35 | 13.2 | 1.31 | -8.67 | 0.292 | 1.18 | 9.11 | 23.3 | 2.13 | 18.2 | -5.18
CNc1nc(CNC(=O)Nc2ccccc2SC)cs1 | 1.51 | -2.63 | -1.33 | 0.229 | -2.07 | 3.83 | 7.69 | 10.1 | 1.47 | 4.88 | 3.33
CN(Cc1cccs1)C(=O)CS(=O)(=O)Cc1ccc(Cl)c(Cl)c1 | -3.83 | 2.6 | 4.47 | -21.6 | 5.39 | -2.74 | 16.7 | 6.68 | -11.4 | -2.35 | -21.7
CC(NC(=O)NCc1cccnc1N1CCCCC1)c1nccs1 (stereo not given) | -4.11 | 7.79 | 4.63 | 1.05 | 6.37 | -7.12 | 1.01 | 2.75 | 5.83 | 14.6 | -7.32
Cc1cccc2c1OCCC2NCc1c(C)nn(C)c1N(C)C (stereo not given) | 1.41 | 18.4 | -5.71 | 0.779 | -3.95 | 7.28 | 16.9 | 24.8 | 1.47 | 7.32 | -18.2
